A short description of assay [1]: Primary qHTS for inhibitors of nuclear receptor binding SET domain protein 2 (NSD2) in an RCH-ACV wild type WT cells (2C) (AID 1645877). Also: nearly all actives have a fitted effect of over 70% in size. Also: potency is read from the fitted curve at half-maximal effect. In general terms: Quantitative high-throughput screening tests each substance at several concentrations.
In assay [2] the target is Luciferin 4-monooxygenase (Photinus pyralis) (UniProt P08659). Description: Primary firefly luciferase (FLuc) qHTS assay for identification of artifact compounds. (AID 1845220). Also: nearly all actives have a fitted effect of over 60% in size. Also: potency is read from the fitted curve at half-maximal effect.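 As to activity change, negative = inhibition: plate controls were DMSO vehicle for no effect and no enzyme for full effect.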 The gist of the method:
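Reaction readout was CCD-imaged luminescence, taken 5 min after adding 10 nM purified firefly enzyme to compound-treated wells holding 10 uM luciferin and ATP in pH 7.6 buffer.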

In assay [3] the target is Glutathione peroxidase 1 (Homo sapiens) (UniProt P07203). Description: Primary qHTS Assay for Inhibitors of Recombinant Selenoprotein Glutathione Peroxidase 1 (GPX1) (AID 1845191). Also: nearly all actives have a fitted effect of over 65% in size. Summed up:
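Recombinant GPX1 (10 nM final) was preincubated with compound for 30 min at room temperature, then reacted with 1 mM GSH, 0.5 mM CHP, 0.5 mM NADPH and 100 nM glutathione reductase; NADPH fluorescence (340/450 nm) was read at 0 and 15 min.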

The target in assay [4] is Phospholipid hydroperoxide glutathione peroxidase GPX4 (Homo sapiens) (UniProt P36969). Description: Primary qHTS Assay for Inhibitors of Recombinant Selenoprotein Glutathione Peroxidase 4 (GPX4) (AID 1845192). Also: nearly all actives have a fitted effect of over 65% in size. Also: potency is read from the fitted curve at half-maximal effect. As to activity change, negative = inhibition: % is scaled to controls: 0 for no effect and ±100 for the full control effect. Summed up: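 GR-coupled readout: 100 nM GR, 1 mM GSH, 0.5 mM NADPH; NADPH fluorescence (ex 340/em 450 nm) read at t=0 and after 15 min RT. GPX4 200 nM, preincubated 30 min with compound; substrate 0.5 mM CHP.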
Sequence of Phospholipid hydroperoxide glutathione peroxidase GPX4 (Homo sapiens) (P36969 whole entry, looked up): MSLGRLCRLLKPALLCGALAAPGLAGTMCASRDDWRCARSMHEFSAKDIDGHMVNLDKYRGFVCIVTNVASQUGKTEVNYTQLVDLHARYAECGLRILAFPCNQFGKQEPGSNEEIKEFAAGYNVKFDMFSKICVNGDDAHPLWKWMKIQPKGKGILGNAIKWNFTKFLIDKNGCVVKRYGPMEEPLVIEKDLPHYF

Assay [5] can be described thus: NCATS anti-infectives library activity on HEK293 viability as a counter-qHTS vs the C. elegans viability qHTS (AID 1745854).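 Also: HEK293 cells exposed to compounds for 24 hr before the viability read; % is scaled to controls: 0 for no effect and ±100 for the full control effect.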 Summed up:
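Compounds were acoustically plated (several concentrations, 1:5, final up to 41.7 uM), then 1500 HEK293 cells added per well and incubated 24 hr at 37C, 5% CO2. CellTiter-Glo was added and luminescence read after 10 min.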

The target of assay [6] is Catechol O-methyltransferase (Homo sapiens) (UniProt P21964). Description: Confirmatory Screen for Target Class Profiling of Small Molecule Inhibitors of Methyltransferases (AID 1745852). As to activity change, negative = inhibition: % is scaled to controls: 0 for no effect and ±100 for the full control effect. Particulars: MTase-Glo luminescence, SAH detection, recombinant enzyme; measured here: COMT max response; stronger effect = lower value.
Sequence of Catechol O-methyltransferase (Homo sapiens) (P21964 whole entry, looked up): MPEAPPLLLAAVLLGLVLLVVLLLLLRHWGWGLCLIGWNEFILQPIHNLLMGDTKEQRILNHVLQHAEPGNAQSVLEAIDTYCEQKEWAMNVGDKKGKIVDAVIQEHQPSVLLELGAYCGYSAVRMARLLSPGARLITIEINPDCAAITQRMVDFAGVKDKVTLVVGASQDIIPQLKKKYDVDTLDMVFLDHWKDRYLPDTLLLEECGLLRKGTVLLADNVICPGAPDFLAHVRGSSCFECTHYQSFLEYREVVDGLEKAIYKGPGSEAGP
The target in assay [7] is Guanidinoacetate N-methyltransferase (Homo sapiens) (UniProt Q14353). The assay is described as above. As to conditions: MTase-Glo luminescence, SAH detection, recombinant enzyme; activity change, negative = inhibition: at 57.3 µM (top of the series) unless noted.
Assay [8] concerns the target Nicotinamide N-methyltransferase (Homo sapiens) (UniProt P40261). The assay is described as above. As to conditions: MTase-Glo luminescence, SAH detection, recombinant enzyme; measured here: NNMT max response; stronger effect = lower value.
Assay [9] has as its target Phenylethanolamine N-methyltransferase (Homo sapiens) (UniProt P11086). Described as above. As to conditions: MTase-Glo luminescence, SAH detection, recombinant enzyme; measured here: PNMT max response; stronger effect = lower value.
For assay [10], the target named is Metallo-beta-lactamase type 2 (Klebsiella pneumoniae) (UniProt C7C422). Put plainly: qHTS to identify inhibitors of the New Delhi Metallo-beta-lactamase (NDM): assay validation screen against the NCATS LOPAC Collection (AID 1794843).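 Also: nitrocefin turnover by NDM-1 measured as 485 nm absorbance at plateau; % is scaled to controls: 0 for no effect and ±100 for the full control effect.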 The gist of the method:
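NDM-1 at 2 nM final in 50 mM HEPES pH 7.0 with 1 uM ZnSO4 and 0.01% Tween20 was preincubated with library compounds in DMSO. Nitrocefin (50 uM stock) was then added, and absorbance at 485 nm was read at the kinetic plateau.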

“And” between values parts separate entries of the source, which are not always exact repeats. Equal values may be shown once. Results filed as inconclusive are left out. More than one record can exist for a structure, and the calls need not agree. The source made the active and inactive calls. Calls follow the shape of the dose curve; as a rule, active = well fitted curve in the direction sought with a large enough effect; inconclusive = small, poorly fitted or top-dose-only effect, or another doubt; inactive = no such curve, though single readings can be large; an effect the other way counts as inactive or inconclusive.

Sequence of Glutathione peroxidase 1 (Homo sapiens) (P07203 whole entry, looked up): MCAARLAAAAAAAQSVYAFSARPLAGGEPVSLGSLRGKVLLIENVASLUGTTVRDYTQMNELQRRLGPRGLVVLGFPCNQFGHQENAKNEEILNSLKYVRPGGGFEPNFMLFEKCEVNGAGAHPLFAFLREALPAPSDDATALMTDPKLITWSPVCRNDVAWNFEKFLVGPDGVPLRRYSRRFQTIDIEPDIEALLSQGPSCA
Sequence of Metallo-beta-lactamase type 2 (Klebsiella pneumoniae) (C7C422 whole entry, looked up): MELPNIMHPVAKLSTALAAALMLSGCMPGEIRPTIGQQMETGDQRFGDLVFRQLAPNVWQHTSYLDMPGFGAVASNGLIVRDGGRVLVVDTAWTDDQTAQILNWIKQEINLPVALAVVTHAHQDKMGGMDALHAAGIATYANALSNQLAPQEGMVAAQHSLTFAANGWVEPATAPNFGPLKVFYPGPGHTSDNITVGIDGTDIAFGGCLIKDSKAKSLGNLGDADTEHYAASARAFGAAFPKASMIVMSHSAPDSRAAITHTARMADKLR
Sequence of Phenylethanolamine N-methyltransferase (Homo sapiens) (P11086 whole entry, looked up): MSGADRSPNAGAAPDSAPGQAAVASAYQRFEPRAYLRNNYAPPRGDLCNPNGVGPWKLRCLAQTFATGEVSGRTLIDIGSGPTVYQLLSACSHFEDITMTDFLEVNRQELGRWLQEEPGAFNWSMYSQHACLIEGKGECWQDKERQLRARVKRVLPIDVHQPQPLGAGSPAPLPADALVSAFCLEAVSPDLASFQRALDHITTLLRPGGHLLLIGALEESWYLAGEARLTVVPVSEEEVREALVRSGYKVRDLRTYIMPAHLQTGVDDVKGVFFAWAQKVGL
Sequence of Nicotinamide N-methyltransferase (Homo sapiens) (P40261 whole entry, looked up): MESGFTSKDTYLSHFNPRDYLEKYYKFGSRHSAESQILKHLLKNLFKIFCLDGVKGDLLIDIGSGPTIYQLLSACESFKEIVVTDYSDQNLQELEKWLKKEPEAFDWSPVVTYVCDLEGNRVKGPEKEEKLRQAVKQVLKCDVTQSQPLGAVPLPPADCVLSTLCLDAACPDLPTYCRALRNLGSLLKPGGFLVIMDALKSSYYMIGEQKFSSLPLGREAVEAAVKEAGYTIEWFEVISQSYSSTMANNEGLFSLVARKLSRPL

As to `NC(=O)c1ccc2nc(-c3ccc(Oc4ccc(Cl)cc4)cc3)[nH]c2c1`, the Potency was 16.6 µM (active) and 16.4 µM (active) in [1]; 3.38 µM (active) in assay [2].

For the compound `CN(C[C@@H]1COCCO1)S(=O)(=O)Nc1ccc2ccc3ncc(-c4cnn(C)c4)cc3c(=O)c2c1`, the Potency in assay [1] is 6.49 µM (active). Further, the Potency result in [3], in assay [4] and in assay [2] was “inactive” throughout.

On to `CN(C)C1CCN(C(=O)c2ccc(NC(=O)Nc3nc(N4CCOCC4)nc(N4CCOCC4)n3)cc2)CC1`, for which, in assay [1], the Potency is 28.2 nM (active) and 37.2 nM (active). The Potency result in assay [4] and in [2] was “inactive” in each case.

Turning to `CN(C)Cc1ccc(-c2nc3cccc4c3n2CCNC4=O)cc1`, the Potency in [1] was 7.42 µM (active). The Potency entry in [3] and in assay [2] was “inactive” in each case.

In the case of `CCOC(=O)C1=C(N)Oc2ccc(Br)cc2C1C(C#N)C(=O)OCC` (stereo not drawn), the Potency entry in assay [1], in assay [3], in assay [4] and in assay [2] was “inactive” each time.

`O=C(CCN1CCN(C(=O)OCc2cc(Cl)cc(Cl)c2)CC1)c1ccc2[nH]c(=O)oc2c1`: the Potency in assay [1] is 14.5 µM (active) and 18.6 µM (active). Besides, the Potency result in [3], in [4] and in [2] was “inactive” throughout.

On to `O=c1[nH]cnc2c1ncn2[C@H]1CC[C@@H](CO)O1`, for which the Potency result in [1], in assay [3], in [4] and in assay [2] was “inactive” in each case.

For `O=C(NCc1ccccc1)c1csc(Nc2ccncn2)n1`, in assay [1], the Potency is 9.34 µM (active) and 16.3 µM (active). Besides, the Potency result in [3], in assay [4] and in assay [2] was “inactive” throughout.

Take `COCCOc1nc(-c2ccc(Cl)c(Cl)c2)n(-c2ccc(NC(=O)CCl)cc2)n1`: the Potency in [1] is 1.32 µM (active). Besides, the Potency result in assay [3], in [4] and in [2] was “inactive” in each case.

Take `C=CCc1ccc(O)c(-c2ccc(O)c(CC=C)c2)c1`: the outcome in assay [5] is “inactive”.

For the compound `CCc1ccc(C=C2SC(=S)NC2=O)cc1`, the values for the activity in assay [6], in assay [8] and in [9] were -2.96%, -15.7% and -1.21%, respectively. Moreover, the activity change, negative = inhibition in assay [7] was -3.11%.

`C=C1C(=O)OC(CCCCCCCC)C1C(=O)O` (stereo not drawn): the Potency entry in assay [1] and in assay [4] was “inactive” throughout.

As for `CNC(=O)c1ccc2cc(C3(O)CCn4cncc43)ccc2c1` (stereo not drawn), the Potency entry in assay [1], in assay [3], in assay [4] and in assay [2] was “inactive” each time.

Turning to `COc1ncc(-c2ccc3nccc(-c4ccnnc4)c3c2)cc1NS(=O)(=O)c1ccc(F)cc1F`, the Potency in [1] was 1.2 nM (active) and 7.4 nM (active). Further, the Potency result in assay [3], in assay [4] and in assay [2] was “inactive” each time.

`COc1ccc(C2Sc3ccccc3N(CCN(C)C)C(=O)C2OC(C)=O)cc1` (stereo not drawn): the Potency entry in assay [1], in [4] and in [2] was “inactive” each time.

With `COc1cc2nc(-c3ccc(N4CCN(C)CC4)cc3)nc(NCCN3CCOCC3)c2cc1OC`, in [1], the Potency was 2.09 µM (active). In addition, the Potency result in assay [3] and in assay [2] was “inactive” in each case.

Take `COc1ccc2cc(-c3nc(-c4ccc(S(C)=O)cc4)[nH]c3-c3ccncc3)ccc2c1` (stereo not drawn): in assay [1], the Potency was 26.3 µM (active) and 20.5 µM (active). Moreover, the Potency result in assay [3] and in assay [2] was “inactive” throughout.

As for `C=C1C(=O)[C@@]23C(CC[C@@H]1[C@H]2O)[C@@]12CO[C@]3(O)[C@@H](O)[C@@H]1C(C)(C)CC[C@@H]2O` (stereo partly drawn), the Potency in assay [1] was 1.48 µM (active). Moreover, the Potency result in assay [3], in [4] and in assay [2] was “inactive” throughout.

As for `C[C@@H](O)[C@H]1C(=O)N2C(C(=O)O)=C(S[C@@H]3CN[C@H](C(=O)N(C)C)C3)[C@H](C)[C@H]12`, the Potency entry in assay [1] and in assay [4] was “inactive” throughout.

Turning to `O=C(NC1CCOCC1)c1ccc(-c2cc(-c3cn[nH]c3-c3ccccn3)ccn2)cc1`, the Potency entry in assay [1], in assay [3], in [4] and in [2] was “inactive” in each case.

On to `CCOc1ccc(Nc2nc(-c3c(C)nc4ccccn34)cs2)cc1`, for which the Potency in [1] is 183 nM (active) and inactive. For the same compound, the Potency result in [3], in assay [4] and in assay [2] was “inactive” each time.

Regarding `O=c1cc(CN2CCOCC2)occ1OCCCCCSc1ccnc2cc(C(F)(F)F)ccc12`, the Potency in assay [1] is 16.6 µM (active) and 18.3 µM (active). The Potency result in assay [3], in [4] and in assay [2] was “inactive” each time.

As for `NS(=O)(=O)c1cccc2c1C(=O)c1cccc(O)c1C2=O`, the Potency in [1] was 0.742 µM (active). Also, the Potency entry in assay [4] is “inactive”.

On to `NC(=O)c1cccc(-c2cc(Nc3ccc(OC(F)(F)F)cc3)ncn2)c1`, for which, in [1], the Potency is 23 µM (active) and 13.2 µM (active). For the same compound, the Potency result in assay [3], in [4] and in assay [2] was “inactive” in each case.

As for `O=C(CCCCCCC(=O)Nc1ccccc1)NO`, in assay [1], the Potency is 106 nM (active) and 649 nM (active) and 833 nM (active). Besides, the Potency result in assay [3], in [4] and in assay [2] was “inactive” in each case.

As for `CC(C)(C)NC(=O)Nc1cccc(Nc2ncc(F)c(NC(C)(C)CO)n2)c1`, the Potency in [1] was 2.63 µM (active). The Potency entry in assay [3], in assay [4] and in assay [2] was “inactive” each time.

In the case of `CS(=O)c1ccc(-c2nc(-c3ccc(F)cc3)c(-c3ccncc3)[nH]2)cc1` (stereo not drawn), the Potency entry in assay [3] and in [2] was “inactive” in each case. Besides, in assay [4], the Potency is 25.5 µM (active).

For the compound `N#CC1(c2ccc(NC(=O)c3cccnc3NCc3ccncc3)cc2)CCCC1`, the Potency entry in [3] and in assay [4] was “inactive” each time.

Consider `CC(C)(C)c1ccc(C(O)CCCN2CCC(C(O)(c3ccccc3)c3ccccc3)CC2)cc1` (stereo not drawn), for which the Potency result in assay [10], in assay [3] and in assay [4] was “inactive” in each case.

As for `O=C(Nc1ccccc1Br)N[C@@H]1CCN(c2ccc(C(F)(F)F)cn2)C1`, the Potency result in assay [3] and in assay [4] was “inactive” throughout.

For `CCn1cc(C(=O)O)c(=O)c2ccc(C)nc21`, the Potency result in assay [10], in assay [3] and in assay [4] was “inactive” in each case.

With `O=c1c(O)c(-c2ccc(O)cc2)oc2cc(O)cc(O)c12`, the Potency entry in assay [3] and in assay [4] was “inactive” in each case.

Values taken from PubChem BioAssay (NCATS).
